# Experimental data: PubChem BioAssay (Tox21)
# Results filed as inconclusive are left out. Activity calls are given as the source filed them. The call rests on the fitted dose curve.
# Target: 5-hydroxytryptamine receptor 2A (Homo sapiens) (UniProt P28223)
# Experiment: 5-hydroxytryptamine receptor 2A (HTR2A) small molecule agonists, cell-based qHTS assay (AID 1963587); further: nearly all actives have a fitted effect of over 30% in size
# Settings: HTR2A-CHO cells, calcium flux fluorescence, agonist mode; series mostly up to 76.8 µM; activation: at the top concentration
# Source text: National Center for Advancing Translational Sciences [NCATS]
# Division of Preclinical Innovation [DPI]
# U.S. Environmental Protection Agency [EPA]
# National Institutes of Environmental Health Sciences [NIEHS]
# National Toxicology Program [NTP]
# U.S. Food and Drug Administration [FDA]
# The HTR2A receptor is a subtype of the 5-HT2 receptor that belongs to the serotonin receptor family and is a G protein-coupled receptor (GPCR). The HTR2A-CHO cell line stably expressing human 5-hydroxytryptamine receptor 2A (HTR2A) can be used for screening agonists of interactions between 5-HT2 and its ligands. The HTR2A-CHO calcium flux assay is a homogeneous fluorescence-based assay for detecting the intracellular calcium level using FDSS kinetic plate reader system.
# HTR2A-CHO cells were dispensed at 2000 cells/3uL/well in 1536-well black-clear bottom plates using a Multidrop Dispenser. After the assay plates were incubated at a 37 C/5% CO2 incubator for 18 h, 3 uL of Dye Loading Buffer was transferred to the assay plate by a Flying Reagent Dispenser. The assay plates were incubated at 37 C for 1h. For agonist mode, 23 nL of compounds dissolved in DMSO, positive controls or DMSO only was transferred to the assay plate by a pin tool. The fluorescence intensity in the plates was measured using FDSS 7000EX kinetic plate reader for 2 min at 1 sec intervals.
# On the % scale 0 is the no-effect control and ±100 the full control effect; potency means the concentration at half of the fitted maximal effect.
# Chain of 5-hydroxytryptamine receptor 2A (Homo sapiens) (P28223 whole entry, looked up): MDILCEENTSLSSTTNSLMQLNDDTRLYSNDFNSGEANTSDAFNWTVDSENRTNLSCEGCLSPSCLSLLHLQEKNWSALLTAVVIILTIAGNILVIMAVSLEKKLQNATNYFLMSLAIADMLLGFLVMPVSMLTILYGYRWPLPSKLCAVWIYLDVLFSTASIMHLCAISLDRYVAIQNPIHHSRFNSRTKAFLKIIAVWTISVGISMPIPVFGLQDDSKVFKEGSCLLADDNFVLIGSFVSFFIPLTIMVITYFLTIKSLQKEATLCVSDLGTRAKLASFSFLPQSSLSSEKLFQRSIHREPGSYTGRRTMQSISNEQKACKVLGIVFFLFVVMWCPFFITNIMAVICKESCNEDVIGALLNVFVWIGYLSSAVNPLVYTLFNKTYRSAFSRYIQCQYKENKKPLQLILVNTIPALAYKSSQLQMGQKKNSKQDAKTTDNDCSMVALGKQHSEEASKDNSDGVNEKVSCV
SMILES,activation,Potency
CCCCCCCCN(C)CCCCCCCC,1.51% (inactive),–
O=C(CCCCCCCCC#CI)Oc1ccccc1,-9.22% [at 35.6 µM] (inactive),–
O=C(c1ccccc1)c1cccc(O)c1,-1.23% (inactive),–
CCCCCCCCCCCCS(=O)(=O)Cl,18.9% [at 15.9 µM] (inactive),–
Nc1ccc(S(=O)(=O)Nc2ccccn2)cc1,-0.305% [at 35.6 µM] (inactive),–
COc1ccccc1N1CCN(CCCCNC(=O)c2ccc(-c3ccc(C(C)=O)cc3)cc2)CC1,–,0.0535 µM (active)
Nc1c2c(nc3ccccc13)CCCC2O (stereo not given),-2.49% [at 35.6 µM] (inactive),–
COc1ccc(-c2coc3cc(O)ccc3c2=O)cc1,-1.26% (inactive),–
CC(=O)N/N=C/c1ccc([N+](=O)[O-])o1,11.9% [at 35.6 µM] (inactive),–
C=CC(=O)OCCOCCOCC,-1.7% (inactive),–
CCC(C)(C)C(=O)O,-0.653% (inactive),–
C/C=C/C=C/COC(=O)C(C)C,14.1% (inactive),–
CCOC(=O)C(=O)CCCCCCl,-1% [at 35.6 µM] (inactive),–
OCCN1CN(CCO)CN(CCO)C1,4.63% (inactive),–
OCCSc1ccccc1,-2.69% (inactive),–
CC(C(=O)O)c1ccc(C(=O)c2ccccc2)s1 (stereo not given),-17.8% [at 35.6 µM] (inactive),–
Cc1cnc(NS(=O)(=O)c2ccc(N)cc2)nc1,-1.49% [at 35.6 µM] (inactive),–
CC(=O)OC1CCCCC1C(C)(C)C (stereo not given),3.67% (inactive),–
C=CC(C)C#N (stereo not given),0.24% (inactive),–
[O-][n+]1cccc(/C(Cl)=N/OC[C@@H](O)CN2CCCCC2)c1,-21.6% [at 35.6 µM] (inactive),–

SMILES,activation,Potency
CC(C)(C)NCCNC(C)(C)C,-0.402% (inactive),–
C[C@@H]1CC[C@@]2(OC1)O[C@H]1C[C@H]3[C@@H]4CC[C@H]5C[C@@H](O)CC[C@]5(C)[C@H]4CC(=O)[C@]3(C)[C@H]1[C@@H]2C,-0.761% [at 7.02 µM] (inactive),–
Cc1nc2ccccc2n1Cc1ccc(Cl)cc1,-5.11% [at 35.6 µM] (inactive),–
CC(=O)OCC(=O)[C@@]1(O)CC[C@H]2[C@@H]3CCC4=CC(=O)C=C[C@]4(C)[C@@]3(F)[C@@H](O)C[C@@]21C,0.968% [at 35.6 µM] (inactive),–
Nc1nc(Cl)nc2c1ncn2[C@@H]1O[C@H](CO)[C@@H](O)[C@@H]1F,-1.33% [at 35.6 µM] (inactive),–
CC(=O)OC(C)(C)C,3.63% (inactive),–
OC1CCC(C2CCCCC2)CC1 (stereo not given),11.6% (inactive),–
CCCCc1nc2cccnc2n1Cc1ccc(-c2ccccc2-c2nnn[nH]2)cc1,-10.5% (inactive),–
CC(C)C[C@H](NC(=O)OCC1c2ccccc2-c2ccccc21)C(=O)O,-2.12% (inactive),–
CC(=O)OCC(=O)[C@@]1(O)CCC2C3CCC4=CC(=O)CC[C@]4(C)C3[C@@H](O)C[C@@]21C (stereo not given in full),-9.92% [at 35.6 µM] (inactive),–
CCCCCCCCCCCCCCNCCO,–,23.9 µM (active)
CC(C)c1ccc(C#N)cc1,-6.97% (inactive),–
Cc1cccc(C)c1C,-0.143% (inactive),–
NNc1nc(-c2ccc([N+](=O)[O-])cc2)cs1,-0.4% (inactive),–
CC1(C)CC(O)CC(C)(C)N1,-1.54% (inactive),–
N[C@@H](COP(=O)(O)O)C(=O)O,-9.17% [at 15.9 µM] (inactive),–
COc1ccc2sc(C(=O)Nc3nnn[nH]3)c(OC(C)C)c2c1,2.77% (inactive),–
CCCC(C)C(=O)OCC (stereo not given),0.283% (inactive),–
CO[Si](CCCS)(OC)OC,-0.0577% (inactive),–
C/C=C/C(=O)OCC(C)C,2.52% (inactive),–
